In the library only some 5% were active in any assay of this set; here they are far more common.
SENP8 block-1 = SENP8 protease inhibition. purified SENP8, Z-RLRGG-aminoluciferin cleavage, luminescence. inhibition, % at 10 µM. Q96LD8. actives 1.2% (n = 330,000). AID 2540; in the data active = inhibition above about 50%
SENP7 inh = SENP7 protease inhibition. Q9BQF6. recombinant SENP7, Z-RLRGG-aminoluciferin luminescence, 40 min. inhibition, % at 5 µM. actives 1.5% (n = 330,000);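 active = inhibition above about 50% at the single test dose, limit read from the data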;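 also: plate controls were DMSO with enzyme for no effect and no enzyme buffer wells for full effect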
SENP8 block-2 = blocks human SENP8 cleavage of Nedd8 substrate; AID 602440; recombinant SENP8, Nedd8 substrate fluorescence; inhibition, % at 20 µM; actives 0.64% (n = 360,000); Q96LD8; in the data active = inhibition mostly above about 40%, no sharp cut-off; inactive = mostly below about 27%
EBI2 block = blocks human EBI2 receptor beta-arrestin signaling. P32249. EBI2 beta-arrestin recruitment, luminescence, 7a,25-OHC stimulated. actives 0.81% (n = 360,000). inhibition, % at 5 µM; in the data active = inhibition above about 38%;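 also: enzyme fragment complementation signal reports receptor beta-arrestin coupling in cells; 0% = agonist plus DMSO wells and 100% = wells without agonist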
Target sequence (P32249 whole entry, looked up, the tested form may be a part): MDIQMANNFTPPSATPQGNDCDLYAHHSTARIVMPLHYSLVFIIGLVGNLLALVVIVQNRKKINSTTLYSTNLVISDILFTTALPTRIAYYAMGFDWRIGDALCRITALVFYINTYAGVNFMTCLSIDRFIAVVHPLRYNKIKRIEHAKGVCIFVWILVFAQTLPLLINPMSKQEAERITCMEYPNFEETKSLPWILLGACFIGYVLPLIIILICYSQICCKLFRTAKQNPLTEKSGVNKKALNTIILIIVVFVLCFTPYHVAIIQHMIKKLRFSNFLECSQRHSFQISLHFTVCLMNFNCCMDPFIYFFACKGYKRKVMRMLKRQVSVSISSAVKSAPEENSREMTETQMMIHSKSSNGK
SENP6 block = SENP6 protease inhibition; AID 2599; inhibition, % at 10 µM; Q9GZR1; actives 1.8% (n = 330,000); Recombinant SENP6 catalytic domain, aminoluciferin luminescence;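 active = inhibition above about 50% at the single tested dose, limit read from the data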;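 also: plate controls were DMSO wells with enzyme for no effect and DMSO wells lacking enzyme for full effect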
AHR activator = activators of human aryl hydrocarbon receptor. AHR-responsive luciferase reporter cells, luminescence. activation, % at 5 µM. actives 2.5% (n = 320,000). AID 2796; in the data active = activation above about 47%;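 also: 0% = vehicle wells and 100% = reference agonist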
SENP8 confirm = confirmation of human SENP8 protease inhibitors; shares compounds with SENP7 inh; Recombinant SENP8, Z-RLRGG-aminoluciferin luminescence, 60 min; inhibition, % at 12.5 µM; actives 40% (n = 6,200); AID 488912;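 active = mean inhibition across replicates above about 50%, limit read from the data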
SENP6 confirm = human SENP6 inhibition, confirmed; actives 58% (n = 6,200); recombinant SENP6, Z-RLRGG-aminoluciferin luminescence; inhibition, % at 12.5 µM; shares compounds with SENP7 inh
SENP7 confirm = human SENP7 inhibition, confirmed. shares compounds with SENP7 inh. recombinant SENP7, Z-RLRGG-aminoluciferin luminescence, 40 min. inhibition, % at 12.5 µM. actives 69% (n = 6,200). AID 488917
Casp3 SENP sel = caspase-3 inhibition (SENP selectivity assay); shares compounds with SENP7 inh; inhibition, % at 12.5 µM; AID 488918; purified caspase-3, Z-DEVD-aminoluciferin luminescence, 60 min; actives 60% (n = 6,200);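 active = mean inhibition above about 50%, limit read from the data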;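 also: plate controls were enzyme with DMSO for no effect and wells without caspase-3 for full effect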
Target sequence (P42574 28-227 limits assumed): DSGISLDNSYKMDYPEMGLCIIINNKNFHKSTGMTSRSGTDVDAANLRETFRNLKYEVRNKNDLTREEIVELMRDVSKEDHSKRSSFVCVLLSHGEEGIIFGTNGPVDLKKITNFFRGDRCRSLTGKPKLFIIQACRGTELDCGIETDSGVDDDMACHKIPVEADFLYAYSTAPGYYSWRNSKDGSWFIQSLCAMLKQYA
SENP luc ctr = luminescence interference (SENP counter-screen) | shares compounds with SENP7 inh | actives 39% (n = 6,200) | Pre-incubated SENP8/Z-RLRGG-aminoluciferin, luciferase luminescence interference | inhibition, % at 12.5 µM | AID 488919;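 active = mean inhibition above about 50% when retested at one dose, limit read from the data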;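 also: plate controls were DMSO wells with completed reaction for no effect and substrate without enzyme for full effect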
Active calls of the source: *; / = not tested or not shown.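 The calls were made as follows, unless noted: active = mean inhibition above about 50% in the one-dose retest (limit read from the data); inactive = the rest.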

SMILES | SENP8 block-1 | SENP7 inh | SENP8 block-2 | EBI2 block | SENP6 block | AHR activator | SENP8 confirm | SENP6 confirm | SENP7 confirm | Casp3 SENP sel | SENP luc ctr
CC(=O)Nc1nc2c(F)cccc2s1 | 3 | 0 | -2 | -7 | -4 | 46 | / | / | / | / | /
Cc1ccc(-c2noc(CSc3ccccc3)n2)cc1 | 37 | 52* | 16 | -2 | 76* | 4 | 51* | 60* | 81* | 43 | 45
CC(/C=N/NC(=O)c1cccs1)=C\c1ccccc1 | 71* | 77* | -38 | 19 | 3 | 0 | 13 | 81* | 93* | 63* | 20
CN(c1ccc(C(=O)NCCc2ccccc2)cc1)S(C)(=O)=O | -4 | 55* | 10 | -8 | 26 | 4 | 8 | 6 | 56* | 69* | 40
O=C(/C=C/c1ccccc1[N+](=O)[O-])Nc1ccccc1 | 81* | 87* | 3 | -2 | 90* | 7 | 83* | 82* | 94* | 81* | 81*
CNc1c(NS(=O)(=O)c2ccc(OC)c(Cl)c2)c(=O)oc2ccccc12 | 6 | 9 | 8 | -4 | -15 | 2 | / | / | / | / | /
CCn1c(Cc2ccccc2)nnc1SCC(=O)Nc1nccs1 | 3 | 82* | 20 | -9 | 1 | -1 | 10 | 8 | -6 | -3 | 2
CC1Cc2ccccc2N1CC(=O)Nc1cc(S(=O)(=O)N2CCOCC2)ccc1Cl (configuration not stated) | / | / | 10 | 8 | / | / | / | / | / | / | /
CC1=CC(=O)C(C(C)=Nc2ccccc2Cl)C(=O)O1 (configuration not stated) | -8 | 2 | 21 | -2 | -10 | 13 | / | / | / | / | /
O=C(Nc1ncc2c(n1)-c1ccccc1OC2)c1cccc([N+](=O)[O-])c1 | -1 | 11 | -168 | -2 | -2 | 20 | / | / | / | / | /
COc1cccc(CN(CC(=O)NC2CCCC2)C(=O)Cn2nnc(-c3cccs3)n2)c1 | -4 | 4 | 22 | -6 | 2 | 2 | / | / | / | / | /
O=C(/C=C/c1ccccc1Cl)Nc1ccccc1 | 96* | 99* | 22 | 0 | 97* | 36 | 8 | 99* | 103* | 94* | 95*
Cc1ccc(C(NC(N)=O)c2ccccc2)cc1 (configuration not stated) | 9 | 54* | 12 | -21 | 3 | -2 | 4 | 1 | -2 | -2 | -2
O=C(C1=C(O)C(=O)N(c2ncccn2)C1c1ccc(Cl)c(Cl)c1)c1ccco1 (configuration not stated) | 6 | 2 | -22 | 14 | -10 | 22 | / | / | / | / | /
COc1cscc1C(=O)O | 4 | -2 | 24 | -4 | -9 | -1 | / | / | / | / | /
Cc1nc2sc(-c3ccccc3)nn2c(=O)c1Br | 60* | 73* | -30 | -9 | 75* | -2 | 48 | 33 | 42 | 61* | 11
CCOc1ccc2[nH]cc(C(=O)NCc3ccccc3)c(=O)c2c1 | -5 | 18 | -6 | 20 | -4 | 24 | / | / | / | / | /
Cc1cc(=O)[nH]c(Nc2ccc(Cl)cc2)n1 | -3 | -7 | 9 | 3 | -6 | 6 | / | / | / | / | /
Cc1ccccc1-c1nnn(CC(=O)Nc2ccc3c(c2)OCCO3)n1 | -9 | 3 | 22 | 2 | 15 | 4 | / | / | / | / | /
COc1ccc(CCN(C)C2CCCN(C(=O)c3sccc3C)C2)cc1OC (configuration not stated) | 2 | -6 | -4 | -11 | -4 | -1 | / | / | / | / | /
O=C(/C=C/c1ccco1)Nc1ccccc1C(=O)Nc1cccc(C(=O)O)c1 | -4 | 1 | -14 | -10 | 11 | 1 | / | / | / | / | /
O=C(N/N=C/c1c(O)ccc2ccccc12)c1[nH]ncc1Br | 18 | 19 | -40 | -6 | 51* | 46 | 33 | 41 | 77* | 28 | 48
COc1ccc(/C(N)=N/OC(=O)c2ccc3ccccc3c2)cc1OC | / | / | 13 | 8 | / | / | / | / | / | / | /
O=C1C=C(Nc2ccccc2C(=O)O)c2ccccc2C1=O | 86* | 44 | 33 | -11 | 86* | 52* | -8 | 93* | 82* | 46 | 37
O=C(CCCN1C(=O)/C(=C/c2ccccc2Cl)SC1=S)N1CCOCC1 | 86* | 88* | 8 | 4 | 80* | -8 | 32 | 55* | 64* | 63* | 34
SMILES | SENP8 block-1 | SENP7 inh | SENP8 block-2 | EBI2 block | SENP6 block | AHR activator | SENP8 confirm | SENP6 confirm | SENP7 confirm | Casp3 SENP sel | SENP luc ctr
CN(C)c1cc(N/N=C/c2ccc(Cl)cc2)nc(N(C)C)n1 | / | / | -17 | 17 | / | / | / | / | / | / | /
Cc1cc(C(=O)Nc2ccc(OCc3ccccc3)cc2)c(C)o1 | 94* | 99* | 18 | 3 | 101* | 3 | 74* | 96* | 101* | 95* | 64*
Cc1ccc(S(=O)(=O)/N=C2\C=C(Nc3ccc(O)cc3)C(=O)c3ccccc32)cc1 | 90* | 64* | 80* | -7 | 84* | -9 | 90* | 95* | 86* | 94* | 9
COc1ccc(-c2cc(-c3ccccc3O)[nH]n2)cc1 | 92* | 94* | 29 | 7 | 97* | 26 | 96* | 97* | 102* | 78* | 94*
Cc1cc(=O)nc2c3ccccc3n(CC(=O)NC3CCCCC3)n12 | 2 | 11 | -22 | 1 | -13 | 12 | / | / | / | / | /
CCC(=O)Nc1cc(-c2nn3c(C)nnc3s2)ccc1C | -4 | 3 | -7 | -6 | 0 | 23 | / | / | / | / | /
O=C(CCC1CCCC1)c1c(O)c2ccccc2oc1=O | 46 | 4 | 4 | -6 | 71* | 14 | 68* | 68* | 85* | 70* | 39
c1coc(-c2ccnc(-n3cccc3)n2)c1 | 0 | -3 | -146 | -21 | -4 | 3 | / | / | / | / | /
O=C(O)c1ccc(-c2ccccc2)[nH]1 | 2 | 0 | 8 | -6 | -9 | 0 | / | / | / | / | /
O=C(NNC(=O)c1cc2cc(Br)ccc2oc1=O)c1ccc(O)cc1O | 1 | -2 | 21 | -20 | -12 | 3 | / | / | / | / | /
CC(C)(C)c1ccc(NC(=O)c2ccsc2)cc1 | 82* | 82* | 21 | -3 | 86* | 1 | 86* | 85* | 98* | 78* | 29
c1ccc2oc(SCc3nc4ccccc4s3)nc2c1 | 32 | 25 | -116 | 6 | 50 | 31 | / | / | / | / | /
COc1cccc(NC(=O)Nc2cccc(C(=O)O)c2)c1 | 90* | 93* | 0 | -4 | 7 | -3 | 95* | 95* | 101* | 90* | 94*
